For some of these results: Potency and affinity values are given separately.

Set-up in all cases: scale not given: direction of the effect not stated beside the values
In assay [1] the target is Protein translocase subunit SecA (Escherichia coli (strain K12)) (UniProt P10408). Briefly: Assay to Identify E. coli SecA ATPase Inhibitors. Format: functional. The note with it: 30 µM.
The target of assay [2] is T1, Ubiquitin-activating enzyme e1, putative (Leishmania donovani (strain BPK282A1)) (UniProt E9BSI1).
T1 sequence (whole entry): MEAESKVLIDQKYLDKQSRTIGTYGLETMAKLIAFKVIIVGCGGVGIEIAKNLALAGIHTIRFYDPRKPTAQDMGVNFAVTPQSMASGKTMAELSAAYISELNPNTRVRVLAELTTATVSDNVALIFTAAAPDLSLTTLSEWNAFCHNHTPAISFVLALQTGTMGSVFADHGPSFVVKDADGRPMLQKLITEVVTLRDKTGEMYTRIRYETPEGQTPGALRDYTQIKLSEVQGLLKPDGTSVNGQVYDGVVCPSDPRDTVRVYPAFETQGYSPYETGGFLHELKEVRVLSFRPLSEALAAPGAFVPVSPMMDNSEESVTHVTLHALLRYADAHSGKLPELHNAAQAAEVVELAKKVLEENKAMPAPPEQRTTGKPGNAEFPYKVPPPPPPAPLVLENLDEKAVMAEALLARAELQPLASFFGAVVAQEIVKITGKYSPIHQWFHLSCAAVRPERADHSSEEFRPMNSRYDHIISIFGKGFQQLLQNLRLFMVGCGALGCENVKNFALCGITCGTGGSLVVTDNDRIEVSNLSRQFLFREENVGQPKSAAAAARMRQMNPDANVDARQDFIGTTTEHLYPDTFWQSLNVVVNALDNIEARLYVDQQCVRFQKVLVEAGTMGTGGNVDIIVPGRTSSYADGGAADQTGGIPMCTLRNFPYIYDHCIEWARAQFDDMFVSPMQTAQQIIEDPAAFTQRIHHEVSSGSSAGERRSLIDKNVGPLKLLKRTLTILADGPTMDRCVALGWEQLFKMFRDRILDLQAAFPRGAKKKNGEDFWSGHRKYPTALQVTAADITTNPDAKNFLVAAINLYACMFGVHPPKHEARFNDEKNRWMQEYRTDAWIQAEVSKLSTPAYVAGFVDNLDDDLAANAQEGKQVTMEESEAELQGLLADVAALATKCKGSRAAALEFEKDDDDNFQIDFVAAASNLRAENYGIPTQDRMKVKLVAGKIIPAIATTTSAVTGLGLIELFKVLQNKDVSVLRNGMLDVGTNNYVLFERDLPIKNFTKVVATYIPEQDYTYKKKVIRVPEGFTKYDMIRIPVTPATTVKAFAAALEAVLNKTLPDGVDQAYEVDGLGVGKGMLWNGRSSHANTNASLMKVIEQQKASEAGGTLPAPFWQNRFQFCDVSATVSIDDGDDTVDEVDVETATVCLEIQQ
In words: Leishmania donovani Ubiquitin Activating Enzyme (LdE1). The note with it: 30 µM. It is filed as functional.

For assay [3], the target named is AMP-activated protein kinase, AMPK (Homo sapiens) (UniProt P54646+O43741+P54619+Q9UGJ0+Q9Y478+Q13131+Q9UGI9). In words: AMP-dependent Kinase enzyme assay. An in vitro enzyme assay that detects ADP turnover that is directly proportional to AMPK activity. This uses naive AMPK that is activated during the assay with MK-8722. It is filed as functional. The note with it: 30 µM.

Assay [4] addresses Sialic acid-binding Ig-like lectin 9 (Homo sapiens) (UniProt Q9Y336). In words: Hs-Siglec9 ALPHAscreen SOP 20170721. The note with it: 10 µM.
In a further assay the test system is Trypanosoma cruzi. Briefly: Trypanosoma cruzi phosphomannomutase and mannose-1-phosphate guanylyltransferase assay. Format: functional. Particulars: 10 µM.
In assay [5] the target is T2, Arginase-2, mitochondrial (Homo sapiens) (UniProt P78540).
T2 sequence (whole entry): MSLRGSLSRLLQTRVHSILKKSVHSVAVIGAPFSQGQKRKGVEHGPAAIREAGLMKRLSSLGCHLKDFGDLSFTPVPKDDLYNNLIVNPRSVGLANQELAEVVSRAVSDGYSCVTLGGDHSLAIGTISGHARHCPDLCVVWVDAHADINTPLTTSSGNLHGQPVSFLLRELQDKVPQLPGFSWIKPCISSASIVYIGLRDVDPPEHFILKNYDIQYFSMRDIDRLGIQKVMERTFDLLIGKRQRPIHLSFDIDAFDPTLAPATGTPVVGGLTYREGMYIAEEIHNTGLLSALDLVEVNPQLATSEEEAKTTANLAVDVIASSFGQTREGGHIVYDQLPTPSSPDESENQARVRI
In words: in vitro enzyme assay to detect the production of urea directly proportional to the activity of Arginase II. Also: in the data most compounds retested in dose-response had high values. Particulars: 33.3 µM. It is filed as functional.

Assay [6] concerns the target T3, Proteasome subunit beta (Trypanosoma cruzi) (UniProt O96673).
T3 sequence (whole entry): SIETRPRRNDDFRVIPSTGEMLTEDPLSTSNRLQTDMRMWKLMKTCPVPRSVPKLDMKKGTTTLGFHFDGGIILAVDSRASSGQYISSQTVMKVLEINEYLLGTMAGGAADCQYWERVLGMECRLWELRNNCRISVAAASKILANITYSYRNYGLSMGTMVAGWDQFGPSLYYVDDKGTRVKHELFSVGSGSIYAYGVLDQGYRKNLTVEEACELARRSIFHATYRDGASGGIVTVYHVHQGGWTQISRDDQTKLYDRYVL
In words: Trypanosoma cruzi proteasome chymotrypsin-like activity (TcProtChymo) assay. Also: in the data most compounds retested in dose-response had high values. Format: functional. Particulars: 9.37 µM.

The species named for a further assay is Homo sapiens. Briefly: To identify inhibition of the IFN signalling (Jak-Stat) pathway via expression of an eGFP reporter gene under the control of an IFN-stimulated response element (ISRE) containing MxA promoter. It is filed as functional. The note with it: 30 µM.
Assay [7] concerns the target T4, Tyrosyl-tRNA synthetase, putative (Trypanosoma cruzi (strain CL Brener)) (UniProt Q4DSP6).
T4 sequence (whole entry): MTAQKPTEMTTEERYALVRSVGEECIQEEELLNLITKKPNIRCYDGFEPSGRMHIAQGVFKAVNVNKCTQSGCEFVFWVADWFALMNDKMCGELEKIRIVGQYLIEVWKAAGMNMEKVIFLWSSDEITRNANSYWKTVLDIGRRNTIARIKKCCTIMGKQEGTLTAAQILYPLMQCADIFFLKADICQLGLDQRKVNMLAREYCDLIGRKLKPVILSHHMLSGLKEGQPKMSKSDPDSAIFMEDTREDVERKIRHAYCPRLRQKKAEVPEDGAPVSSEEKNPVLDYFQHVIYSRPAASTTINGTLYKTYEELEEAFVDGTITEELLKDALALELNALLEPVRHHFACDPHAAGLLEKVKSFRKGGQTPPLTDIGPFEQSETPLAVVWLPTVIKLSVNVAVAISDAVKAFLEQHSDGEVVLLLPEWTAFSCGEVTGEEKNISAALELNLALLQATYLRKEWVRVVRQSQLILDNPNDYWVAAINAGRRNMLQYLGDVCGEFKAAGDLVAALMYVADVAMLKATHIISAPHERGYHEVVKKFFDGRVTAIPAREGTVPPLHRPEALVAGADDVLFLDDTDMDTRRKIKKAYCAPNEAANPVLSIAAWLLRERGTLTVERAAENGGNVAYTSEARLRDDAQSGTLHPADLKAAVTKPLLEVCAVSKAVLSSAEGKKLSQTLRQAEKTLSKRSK
In words: Trypanosoma cruzi tyrosyl tRNA synthetase (TcYRS) _High Tyrosine SOP. Also: in the data most compounds retested in dose-response had high values. It is filed as functional. Particulars: 30 µM.

Assay [8] deals with T4, Tyrosyl-tRNA synthetase, putative (Trypanosoma cruzi (strain CL Brener)). In words: Trypanosoma cruzi tyrosyl tRNA synthetase (TcYRS) SOP. It is filed as functional. The note with it: 30 µM.
For assay [9], the target named is Chromo domain-containing protein 1 (Saccharomyces cerevisiae (strain ATCC 204508 / S288c) (Baker's yeast)) (UniProt P32657). Briefly: ScCHD-1 Enzyme Inhibition Assay. Also: in the data most compounds retested in dose-response had high values. It is filed as functional. The note with it: 30 µM.
Chain of Chromo domain-containing protein 1 (Saccharomyces cerevisiae (strain ATCC 204508 / S288c) (Baker's yeast)) (P32657 whole entry, the tested form may be a part): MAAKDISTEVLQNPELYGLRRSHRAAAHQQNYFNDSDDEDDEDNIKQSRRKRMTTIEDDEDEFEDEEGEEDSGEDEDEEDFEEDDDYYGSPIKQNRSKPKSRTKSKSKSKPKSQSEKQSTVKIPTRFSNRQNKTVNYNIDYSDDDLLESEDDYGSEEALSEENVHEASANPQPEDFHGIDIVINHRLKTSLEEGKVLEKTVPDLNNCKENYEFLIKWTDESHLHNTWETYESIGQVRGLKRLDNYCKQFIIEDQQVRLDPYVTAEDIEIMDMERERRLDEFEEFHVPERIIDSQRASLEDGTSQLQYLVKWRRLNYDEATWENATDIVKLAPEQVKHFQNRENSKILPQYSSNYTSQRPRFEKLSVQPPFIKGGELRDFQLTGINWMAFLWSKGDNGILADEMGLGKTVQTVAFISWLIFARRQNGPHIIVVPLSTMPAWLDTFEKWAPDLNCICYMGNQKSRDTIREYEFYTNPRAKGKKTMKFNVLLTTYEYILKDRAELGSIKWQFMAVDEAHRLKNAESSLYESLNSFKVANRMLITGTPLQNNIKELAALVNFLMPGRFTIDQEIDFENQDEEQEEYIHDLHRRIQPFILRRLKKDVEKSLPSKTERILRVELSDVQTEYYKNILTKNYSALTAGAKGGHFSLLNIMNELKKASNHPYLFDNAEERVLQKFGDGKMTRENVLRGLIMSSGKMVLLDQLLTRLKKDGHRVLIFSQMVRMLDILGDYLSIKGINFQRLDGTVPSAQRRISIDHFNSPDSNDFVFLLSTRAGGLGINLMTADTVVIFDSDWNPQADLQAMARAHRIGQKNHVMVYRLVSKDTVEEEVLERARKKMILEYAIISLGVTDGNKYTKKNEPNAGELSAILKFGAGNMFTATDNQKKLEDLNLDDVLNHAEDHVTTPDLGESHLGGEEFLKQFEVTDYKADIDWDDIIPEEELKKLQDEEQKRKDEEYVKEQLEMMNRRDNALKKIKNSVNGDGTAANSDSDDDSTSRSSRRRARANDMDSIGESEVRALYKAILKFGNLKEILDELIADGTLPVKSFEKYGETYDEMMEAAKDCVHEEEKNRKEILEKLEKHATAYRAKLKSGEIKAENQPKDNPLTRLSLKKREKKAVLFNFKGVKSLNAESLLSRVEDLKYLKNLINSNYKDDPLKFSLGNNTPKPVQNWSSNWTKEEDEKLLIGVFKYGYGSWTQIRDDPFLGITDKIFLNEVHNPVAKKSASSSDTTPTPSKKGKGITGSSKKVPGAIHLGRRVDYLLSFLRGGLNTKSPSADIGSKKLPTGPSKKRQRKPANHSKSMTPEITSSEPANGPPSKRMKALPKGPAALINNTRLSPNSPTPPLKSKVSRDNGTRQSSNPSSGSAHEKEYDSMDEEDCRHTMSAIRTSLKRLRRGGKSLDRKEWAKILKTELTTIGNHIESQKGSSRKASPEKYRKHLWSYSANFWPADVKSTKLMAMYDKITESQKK

Chain of Sialic acid-binding Ig-like lectin 9 (Homo sapiens) (Q9Y336 whole entry): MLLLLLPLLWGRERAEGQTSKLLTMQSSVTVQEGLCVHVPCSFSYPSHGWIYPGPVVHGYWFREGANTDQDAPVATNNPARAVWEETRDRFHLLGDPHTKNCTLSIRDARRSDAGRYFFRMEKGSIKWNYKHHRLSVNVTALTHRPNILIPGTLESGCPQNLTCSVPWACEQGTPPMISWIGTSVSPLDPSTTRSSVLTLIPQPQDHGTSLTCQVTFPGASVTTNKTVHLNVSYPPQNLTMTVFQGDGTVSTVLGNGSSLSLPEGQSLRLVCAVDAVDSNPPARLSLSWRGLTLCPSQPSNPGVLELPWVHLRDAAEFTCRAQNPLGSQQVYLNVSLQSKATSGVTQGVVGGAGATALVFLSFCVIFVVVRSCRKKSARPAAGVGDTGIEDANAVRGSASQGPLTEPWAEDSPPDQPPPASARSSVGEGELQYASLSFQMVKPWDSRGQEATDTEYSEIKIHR
Chain of Protein translocase subunit SecA (Escherichia coli (strain K12)) (P10408 whole entry): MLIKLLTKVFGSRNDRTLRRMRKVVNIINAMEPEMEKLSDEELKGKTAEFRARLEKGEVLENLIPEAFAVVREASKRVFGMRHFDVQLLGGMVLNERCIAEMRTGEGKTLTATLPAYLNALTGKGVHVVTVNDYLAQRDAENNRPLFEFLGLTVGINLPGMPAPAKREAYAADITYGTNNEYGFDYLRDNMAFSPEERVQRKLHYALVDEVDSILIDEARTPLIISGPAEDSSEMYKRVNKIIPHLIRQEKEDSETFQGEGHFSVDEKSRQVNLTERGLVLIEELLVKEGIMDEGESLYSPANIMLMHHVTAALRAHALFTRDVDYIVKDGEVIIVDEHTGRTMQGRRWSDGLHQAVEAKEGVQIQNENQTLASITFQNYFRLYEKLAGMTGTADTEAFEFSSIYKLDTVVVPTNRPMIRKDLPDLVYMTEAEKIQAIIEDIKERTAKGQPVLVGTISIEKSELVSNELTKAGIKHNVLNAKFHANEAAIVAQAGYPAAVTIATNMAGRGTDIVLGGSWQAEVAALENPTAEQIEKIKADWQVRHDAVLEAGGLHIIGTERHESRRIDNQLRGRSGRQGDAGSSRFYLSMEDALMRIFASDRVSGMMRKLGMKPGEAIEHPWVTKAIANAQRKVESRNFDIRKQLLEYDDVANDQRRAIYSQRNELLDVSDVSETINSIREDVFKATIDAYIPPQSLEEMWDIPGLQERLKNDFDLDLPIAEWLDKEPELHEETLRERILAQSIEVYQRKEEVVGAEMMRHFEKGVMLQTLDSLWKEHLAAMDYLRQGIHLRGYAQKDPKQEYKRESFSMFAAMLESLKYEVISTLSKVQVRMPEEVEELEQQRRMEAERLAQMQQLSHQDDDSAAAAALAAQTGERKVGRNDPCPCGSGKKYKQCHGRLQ

As for `O=C1CCC2(CCN(c3ncc(F)cn3)CC2)N1CCN1CCCC1`, the Percent Effect is -2.97% in [1]; 7.79% in [2]; -0.558% in assay [3]; -6.43% in assay [4]; -2.07% in the assay with Trypanosoma cruzi; 1.94% in [5]. In addition, the Percent Effect is 21.4% in assay [6]; 12.5% in the assay filed under Homo sapiens; 1.06% in assay [7]; 3.85% in assay [8]; -7.84% in assay [9].
Regarding `O=C(Cc1ccc2c(c1)OCO2)N1CCCN(c2ccccc2)CC1`, the Percent Effect was -6.04% in assay [1]; 13.7% in assay [2]; 3.46% in assay [3]; 5.03% in assay [4]; 0.992% with Trypanosoma cruzi; -2% in assay [5]. Also, the Percent Effect in assay [6] was 4.54%; in the assay listed under Homo sapiens, 10.8%; in assay [7] it was 3.12%; in [8], 11.1%; in assay [9] it was -0.294%.
On to `CCc1nc(C2CCCN(C(=O)CCn3ccccc3=O)C2)no1` (stereo not drawn), for which the Percent Effect was -2.1% in assay [1]; 0% in assay [2]; -7.52% in [3]; -0.82% in assay [4]; 8.08% in the assay on Trypanosoma cruzi; -1.15% in assay [5]. In addition, the Percent Effect in [6] is 1.34%; in the assay filed under Homo sapiens it was -13.7%; in assay [7] it was -0.49%; in assay [8], 0%; in assay [9] it was 2.66%.
Consider `Cc1ccccc1C(=O)CN1C(=O)c2ccccc2CS1(=O)=O`, for which the Percent Effect in assay [1] was -2.33%; in assay [2], -10.8%; in [3] it was 2.31%; in assay [4], -3.21%; with Trypanosoma cruzi, -5.41%; in [5], -2.86%. Also, the Percent Effect is 12.8% in assay [6]; 18.7% in the assay filed under Homo sapiens; -25.9% in [7]; -31.7% in [8]; 14.8% in [9].
Turning to `CN(C)c1cc2c(nn1)CCN(C(=O)C1Cc3ccccc3S1)C2` (stereo not drawn), the Percent Effect in [1] is -3.54%; in assay [2], 10.1%; in assay [3] it was -4.45%; in assay [4], 16%; with Trypanosoma cruzi, 5.76%; in assay [5], 1.14%. The Percent Effect in assay [6] is 8.27%; in the assay listed under Homo sapiens it was -10.7%; in assay [7] it was 7.39%; in assay [8], 11.4%; in assay [9] it was 9.74%.
As for `O=C(CN1CCC(N2CCNC2=O)CC1)NCC(F)(F)F`, the Percent Effect was -3.52% in assay [1]; 17.7% in assay [2]; -4.25% in assay [3]; 3.47% in assay [4]; -2.36% in the assay on Trypanosoma cruzi; 4.56% in assay [5]. Moreover, the Percent Effect in assay [6] is 5%; in the assay filed under Homo sapiens, 9.87%; in assay [7], 5.42%; in assay [8], 13.9%; in assay [9] it was -4.76%.
As for `CCn1cc(NC(=O)C2CCN(Cc3noc(C(C)C)n3)CC2)cn1`, the Percent Effect in [1] is -2.1%; in assay [2], 8.86%; in [3], 0.341%; in [4], 3.03%; in the assay on Trypanosoma cruzi it was -1.74%; in assay [5], -0.645%. In addition, the Percent Effect in assay [6] is 10.3%; in the assay filed under Homo sapiens it was 8.77%; in assay [7] it was 9.38%; in assay [8], 22.8%; in assay [9], -19.2%.
`COc1c(CNC(c2ccc(F)cc2)C(C)(C)C)c(C)nn1C` (stereo not drawn): the Percent Effect in assay [1] is -1.68%; in assay [2] it was 5.26%; in [3] it was -4.48%; in assay [4], 2.41%; in the assay with Trypanosoma cruzi, -6.01%; in assay [5], -7.28%. The Percent Effect in assay [6] was 4.84%; in the assay listed under Homo sapiens, 30.8%; in [7], 0.49%; in [8], -4.88%; in [9], -5.33%.
